# Results: ChEMBL document CHEMBL1961873, “Compounds: GSK PKIS; Assays: Nanosyn kinase panel” (2012)
# Key:
# [1] = target: Sphingosine kinase 1 (Homo sapiens) (UniProt Q9NYA1); conditions: at 1 µM;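 also: mean SPHK1 inhibition value reported from the GSK PKIS kinase panel screen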
# [2] = target: T1, Sphingosine kinase 2 (Homo sapiens) (UniProt Q9NRA0); conditions: at 0.1 µM
# T1 sequence (whole entry): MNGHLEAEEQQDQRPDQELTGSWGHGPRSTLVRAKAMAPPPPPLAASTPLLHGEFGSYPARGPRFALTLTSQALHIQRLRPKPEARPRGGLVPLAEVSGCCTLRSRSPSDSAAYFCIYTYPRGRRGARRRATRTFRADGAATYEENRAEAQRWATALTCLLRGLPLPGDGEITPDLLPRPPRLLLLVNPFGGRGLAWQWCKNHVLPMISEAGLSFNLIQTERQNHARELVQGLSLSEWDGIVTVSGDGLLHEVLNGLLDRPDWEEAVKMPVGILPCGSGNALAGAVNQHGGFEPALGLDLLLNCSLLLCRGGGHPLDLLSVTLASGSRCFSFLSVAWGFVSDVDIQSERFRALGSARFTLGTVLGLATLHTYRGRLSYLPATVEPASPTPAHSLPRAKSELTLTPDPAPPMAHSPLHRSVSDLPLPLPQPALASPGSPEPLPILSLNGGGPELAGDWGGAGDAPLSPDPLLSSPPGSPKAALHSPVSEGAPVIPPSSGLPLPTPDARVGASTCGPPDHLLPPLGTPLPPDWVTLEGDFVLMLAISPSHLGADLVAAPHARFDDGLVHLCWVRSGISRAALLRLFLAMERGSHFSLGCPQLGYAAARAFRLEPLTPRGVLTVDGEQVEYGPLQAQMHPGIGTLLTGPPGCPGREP
# [3] = target: T1, Sphingosine kinase 2 (Homo sapiens); conditions: at 1 µM
# [4] = target: Casein kinase II subunit alpha (Homo sapiens) (UniProt P68400); conditions: at 0.1 µM
# [5] = target: Casein kinase II subunit alpha (Homo sapiens) (UniProt P68400); conditions: at 1 µM
# [6] = target: T2, Inhibitor of nuclear factor kappa-B kinase subunit alpha (Homo sapiens) (UniProt O15111); conditions: at 0.1 µM
# T2 sequence (whole entry): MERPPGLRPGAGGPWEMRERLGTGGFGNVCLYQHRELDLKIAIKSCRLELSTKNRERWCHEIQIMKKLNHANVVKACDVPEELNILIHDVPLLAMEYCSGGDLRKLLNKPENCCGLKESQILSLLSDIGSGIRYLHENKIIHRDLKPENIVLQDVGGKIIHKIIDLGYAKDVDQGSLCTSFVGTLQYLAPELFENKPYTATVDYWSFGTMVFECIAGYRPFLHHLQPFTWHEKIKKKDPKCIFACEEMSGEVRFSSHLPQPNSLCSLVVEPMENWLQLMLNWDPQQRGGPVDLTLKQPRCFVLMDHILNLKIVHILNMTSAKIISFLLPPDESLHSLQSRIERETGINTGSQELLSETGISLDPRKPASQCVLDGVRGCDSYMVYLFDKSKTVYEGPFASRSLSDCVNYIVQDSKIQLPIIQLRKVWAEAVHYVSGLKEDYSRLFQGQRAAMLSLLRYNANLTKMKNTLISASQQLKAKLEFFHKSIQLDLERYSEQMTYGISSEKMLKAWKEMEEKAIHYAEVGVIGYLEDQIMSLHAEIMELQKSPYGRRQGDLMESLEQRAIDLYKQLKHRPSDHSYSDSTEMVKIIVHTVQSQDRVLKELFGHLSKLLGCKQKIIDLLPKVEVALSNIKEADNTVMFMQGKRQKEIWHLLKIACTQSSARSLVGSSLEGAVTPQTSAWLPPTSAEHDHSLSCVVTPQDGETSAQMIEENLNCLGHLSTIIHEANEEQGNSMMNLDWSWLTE
# [7] = target: T2, Inhibitor of nuclear factor kappa-B kinase subunit alpha (Homo sapiens); conditions: at 1 µM
# [8] = target: T3, Inhibitor of nuclear factor kappa-B kinase subunit beta (Homo sapiens) (UniProt O14920); conditions: at 0.1 µM
# T3 sequence (whole entry): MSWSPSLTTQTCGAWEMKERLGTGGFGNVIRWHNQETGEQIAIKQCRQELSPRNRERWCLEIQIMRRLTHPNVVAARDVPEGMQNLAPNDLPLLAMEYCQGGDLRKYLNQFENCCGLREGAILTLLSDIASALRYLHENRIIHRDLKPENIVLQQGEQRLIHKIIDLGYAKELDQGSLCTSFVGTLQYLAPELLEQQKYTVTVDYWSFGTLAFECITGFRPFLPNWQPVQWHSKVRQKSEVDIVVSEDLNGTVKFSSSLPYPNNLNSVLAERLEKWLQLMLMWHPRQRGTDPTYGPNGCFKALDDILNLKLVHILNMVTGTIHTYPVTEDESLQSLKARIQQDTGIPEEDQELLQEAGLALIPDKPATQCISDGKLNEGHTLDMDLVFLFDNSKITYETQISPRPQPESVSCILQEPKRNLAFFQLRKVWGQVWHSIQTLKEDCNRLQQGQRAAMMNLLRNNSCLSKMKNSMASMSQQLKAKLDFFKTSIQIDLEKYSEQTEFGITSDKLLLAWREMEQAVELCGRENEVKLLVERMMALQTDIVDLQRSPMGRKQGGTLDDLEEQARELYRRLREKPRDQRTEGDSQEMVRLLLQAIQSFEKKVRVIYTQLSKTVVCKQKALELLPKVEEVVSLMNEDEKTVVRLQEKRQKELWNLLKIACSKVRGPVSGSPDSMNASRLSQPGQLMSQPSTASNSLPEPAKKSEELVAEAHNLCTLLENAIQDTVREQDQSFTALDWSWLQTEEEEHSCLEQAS
# [9] = target: T3, Inhibitor of nuclear factor kappa-B kinase subunit beta (Homo sapiens); conditions: at 1 µM
# [10] = target: T4, Inhibitor of nuclear factor kappa-B kinase subunit epsilon (Homo sapiens) (UniProt Q14164); conditions: at 0.1 µM
# T4 sequence (whole entry): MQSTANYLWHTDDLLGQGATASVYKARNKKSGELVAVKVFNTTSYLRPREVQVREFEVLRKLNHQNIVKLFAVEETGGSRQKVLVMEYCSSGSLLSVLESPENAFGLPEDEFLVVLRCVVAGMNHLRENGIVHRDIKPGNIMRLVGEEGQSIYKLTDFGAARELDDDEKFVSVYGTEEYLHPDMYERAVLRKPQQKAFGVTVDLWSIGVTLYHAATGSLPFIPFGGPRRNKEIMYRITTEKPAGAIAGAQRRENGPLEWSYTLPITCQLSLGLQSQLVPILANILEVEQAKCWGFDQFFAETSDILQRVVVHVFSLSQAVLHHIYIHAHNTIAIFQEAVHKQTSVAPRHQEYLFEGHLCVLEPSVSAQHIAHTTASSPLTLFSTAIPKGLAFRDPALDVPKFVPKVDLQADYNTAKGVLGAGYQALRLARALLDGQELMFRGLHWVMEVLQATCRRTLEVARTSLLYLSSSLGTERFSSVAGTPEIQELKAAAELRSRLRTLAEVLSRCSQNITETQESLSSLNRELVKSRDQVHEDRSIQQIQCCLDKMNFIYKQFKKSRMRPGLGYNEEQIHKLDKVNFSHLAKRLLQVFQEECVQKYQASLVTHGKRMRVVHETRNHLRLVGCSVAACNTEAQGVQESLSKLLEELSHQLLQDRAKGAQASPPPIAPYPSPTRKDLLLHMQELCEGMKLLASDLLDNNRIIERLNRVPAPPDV
# [11] = target: T4, Inhibitor of nuclear factor kappa-B kinase subunit epsilon (Homo sapiens); conditions: at 1 µM
# [12] = target: T5, Serine/threonine-protein kinase Nek1 (Homo sapiens) (UniProt Q96PY6); conditions: at 0.1 µM
# T5 sequence (whole entry): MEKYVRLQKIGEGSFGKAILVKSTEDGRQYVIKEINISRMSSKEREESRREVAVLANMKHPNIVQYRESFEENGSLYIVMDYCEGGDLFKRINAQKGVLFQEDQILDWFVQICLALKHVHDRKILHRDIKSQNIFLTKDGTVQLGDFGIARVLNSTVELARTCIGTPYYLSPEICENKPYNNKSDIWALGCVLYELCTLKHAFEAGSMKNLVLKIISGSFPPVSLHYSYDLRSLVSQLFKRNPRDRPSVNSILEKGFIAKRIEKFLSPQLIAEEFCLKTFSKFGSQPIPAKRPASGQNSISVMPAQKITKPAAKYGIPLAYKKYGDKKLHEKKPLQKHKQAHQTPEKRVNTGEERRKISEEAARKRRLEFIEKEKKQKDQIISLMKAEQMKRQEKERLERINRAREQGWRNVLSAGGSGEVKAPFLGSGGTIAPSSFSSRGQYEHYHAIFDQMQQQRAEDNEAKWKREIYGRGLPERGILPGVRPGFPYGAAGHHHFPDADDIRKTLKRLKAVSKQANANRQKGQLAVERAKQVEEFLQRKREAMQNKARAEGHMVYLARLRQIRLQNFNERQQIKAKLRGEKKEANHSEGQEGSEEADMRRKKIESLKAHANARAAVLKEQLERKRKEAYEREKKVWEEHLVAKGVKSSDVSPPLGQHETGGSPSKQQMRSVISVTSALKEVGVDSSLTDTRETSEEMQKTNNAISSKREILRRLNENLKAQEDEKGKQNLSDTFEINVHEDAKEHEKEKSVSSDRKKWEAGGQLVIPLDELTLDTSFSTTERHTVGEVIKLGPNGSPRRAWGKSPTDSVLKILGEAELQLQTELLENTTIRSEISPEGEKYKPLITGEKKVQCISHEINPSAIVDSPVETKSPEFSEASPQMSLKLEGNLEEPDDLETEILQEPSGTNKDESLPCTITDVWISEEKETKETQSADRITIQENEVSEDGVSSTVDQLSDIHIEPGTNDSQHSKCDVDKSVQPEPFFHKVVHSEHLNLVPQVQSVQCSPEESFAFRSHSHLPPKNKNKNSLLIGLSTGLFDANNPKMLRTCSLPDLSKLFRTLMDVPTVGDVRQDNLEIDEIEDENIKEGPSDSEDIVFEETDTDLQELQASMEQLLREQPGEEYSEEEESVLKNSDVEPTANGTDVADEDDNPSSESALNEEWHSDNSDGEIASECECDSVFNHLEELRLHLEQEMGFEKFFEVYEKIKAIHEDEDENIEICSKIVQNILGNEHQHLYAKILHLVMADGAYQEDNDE
# [13] = target: T5, Serine/threonine-protein kinase Nek1 (Homo sapiens); conditions: at 1 µM
# [14] = target: T6, Serine/threonine-protein kinase Nek2 (Homo sapiens) (UniProt P51955); conditions: at 0.1 µM
# T6 sequence (whole entry): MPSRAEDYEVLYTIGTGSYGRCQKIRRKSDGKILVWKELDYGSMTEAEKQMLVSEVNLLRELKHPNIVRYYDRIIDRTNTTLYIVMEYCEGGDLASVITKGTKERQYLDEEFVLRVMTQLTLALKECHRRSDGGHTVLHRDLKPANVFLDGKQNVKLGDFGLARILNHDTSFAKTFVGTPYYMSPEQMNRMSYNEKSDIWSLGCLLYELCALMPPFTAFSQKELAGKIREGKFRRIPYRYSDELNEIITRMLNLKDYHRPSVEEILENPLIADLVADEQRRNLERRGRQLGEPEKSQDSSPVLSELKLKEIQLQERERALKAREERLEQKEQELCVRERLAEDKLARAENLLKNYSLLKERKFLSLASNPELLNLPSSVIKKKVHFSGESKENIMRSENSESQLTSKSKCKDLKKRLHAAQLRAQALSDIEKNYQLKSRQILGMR
# [15] = target: T6, Serine/threonine-protein kinase Nek2 (Homo sapiens); conditions: at 1 µM
# [16] = target: Serine/threonine-protein kinase Nek6 (Homo sapiens) (UniProt Q9HC98); conditions: at 0.1 µM
# [17] = target: Serine/threonine-protein kinase Nek6 (Homo sapiens) (UniProt Q9HC98); conditions: at 1 µM
# [18] = target: Serine/threonine-protein kinase Nek7 (Homo sapiens) (UniProt Q8TDX7); conditions: at 0.1 µM
# [19] = target: Serine/threonine-protein kinase Nek7 (Homo sapiens) (UniProt Q8TDX7); conditions: at 1 µM
# [20] = target: T7, Serine/threonine-protein kinase Nek9 (Homo sapiens) (UniProt Q8TD19); conditions: at 0.1 µM;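 also: reported value is the mean percent inhibition of NEK9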
# T7 sequence (whole entry): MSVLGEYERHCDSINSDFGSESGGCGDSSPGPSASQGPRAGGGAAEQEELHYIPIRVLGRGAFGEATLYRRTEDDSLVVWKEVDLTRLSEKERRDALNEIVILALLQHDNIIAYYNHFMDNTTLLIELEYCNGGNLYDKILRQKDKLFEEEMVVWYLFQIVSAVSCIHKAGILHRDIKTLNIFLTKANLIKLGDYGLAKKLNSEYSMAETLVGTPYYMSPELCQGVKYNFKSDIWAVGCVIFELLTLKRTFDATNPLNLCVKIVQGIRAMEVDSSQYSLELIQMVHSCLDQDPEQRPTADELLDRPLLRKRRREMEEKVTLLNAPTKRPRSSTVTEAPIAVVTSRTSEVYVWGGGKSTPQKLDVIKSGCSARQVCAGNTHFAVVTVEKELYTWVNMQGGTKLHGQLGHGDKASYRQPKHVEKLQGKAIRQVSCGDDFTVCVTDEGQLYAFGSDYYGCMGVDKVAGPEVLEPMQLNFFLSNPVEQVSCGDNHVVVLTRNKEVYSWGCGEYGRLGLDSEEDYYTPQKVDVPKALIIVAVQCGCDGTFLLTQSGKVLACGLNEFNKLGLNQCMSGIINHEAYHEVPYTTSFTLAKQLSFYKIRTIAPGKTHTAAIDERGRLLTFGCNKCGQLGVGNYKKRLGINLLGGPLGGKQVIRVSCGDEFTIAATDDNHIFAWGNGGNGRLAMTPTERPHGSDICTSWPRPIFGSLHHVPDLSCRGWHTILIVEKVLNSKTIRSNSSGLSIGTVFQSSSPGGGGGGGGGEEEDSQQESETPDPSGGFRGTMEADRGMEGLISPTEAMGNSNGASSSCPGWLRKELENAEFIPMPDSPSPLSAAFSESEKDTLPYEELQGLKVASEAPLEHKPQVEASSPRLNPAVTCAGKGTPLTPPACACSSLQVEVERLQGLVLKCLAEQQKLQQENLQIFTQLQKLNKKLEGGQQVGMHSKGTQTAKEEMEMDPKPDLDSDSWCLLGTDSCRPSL
# Chain of Serine/threonine-protein kinase Nek6 (Homo sapiens) (Q9HC98 whole entry): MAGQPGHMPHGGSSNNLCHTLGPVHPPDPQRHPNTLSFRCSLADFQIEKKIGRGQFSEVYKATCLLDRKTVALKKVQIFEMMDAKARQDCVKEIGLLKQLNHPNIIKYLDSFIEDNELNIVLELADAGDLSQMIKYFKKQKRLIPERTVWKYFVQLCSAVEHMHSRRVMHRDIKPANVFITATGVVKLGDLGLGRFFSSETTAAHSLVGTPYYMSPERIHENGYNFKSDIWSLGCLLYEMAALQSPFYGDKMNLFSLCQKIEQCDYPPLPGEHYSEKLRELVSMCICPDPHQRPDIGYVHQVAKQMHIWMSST
# Chain of Casein kinase II subunit alpha (Homo sapiens) (P68400 whole entry, looked up): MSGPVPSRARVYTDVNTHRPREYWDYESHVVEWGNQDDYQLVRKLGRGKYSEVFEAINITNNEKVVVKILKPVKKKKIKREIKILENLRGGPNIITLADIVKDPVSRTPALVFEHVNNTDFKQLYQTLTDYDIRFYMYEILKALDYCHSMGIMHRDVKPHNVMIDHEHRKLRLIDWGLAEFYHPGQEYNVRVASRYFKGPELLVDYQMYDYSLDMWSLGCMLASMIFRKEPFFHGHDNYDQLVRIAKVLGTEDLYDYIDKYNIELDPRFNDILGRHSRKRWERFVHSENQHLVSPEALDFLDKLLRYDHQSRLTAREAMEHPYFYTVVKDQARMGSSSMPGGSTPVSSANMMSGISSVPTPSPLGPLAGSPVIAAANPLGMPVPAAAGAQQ
# Chain of Serine/threonine-protein kinase Nek7 (Homo sapiens) (Q8TDX7 whole entry, looked up): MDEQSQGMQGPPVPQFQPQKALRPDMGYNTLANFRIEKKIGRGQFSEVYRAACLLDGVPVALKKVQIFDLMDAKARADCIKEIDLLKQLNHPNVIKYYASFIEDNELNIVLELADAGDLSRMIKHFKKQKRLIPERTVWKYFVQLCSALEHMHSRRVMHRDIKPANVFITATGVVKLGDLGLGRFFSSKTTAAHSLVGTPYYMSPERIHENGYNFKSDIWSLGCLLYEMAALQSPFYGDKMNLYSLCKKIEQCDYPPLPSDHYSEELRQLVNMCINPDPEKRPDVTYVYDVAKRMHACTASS
# Chain of Sphingosine kinase 1 (Homo sapiens) (Q9NYA1 whole entry): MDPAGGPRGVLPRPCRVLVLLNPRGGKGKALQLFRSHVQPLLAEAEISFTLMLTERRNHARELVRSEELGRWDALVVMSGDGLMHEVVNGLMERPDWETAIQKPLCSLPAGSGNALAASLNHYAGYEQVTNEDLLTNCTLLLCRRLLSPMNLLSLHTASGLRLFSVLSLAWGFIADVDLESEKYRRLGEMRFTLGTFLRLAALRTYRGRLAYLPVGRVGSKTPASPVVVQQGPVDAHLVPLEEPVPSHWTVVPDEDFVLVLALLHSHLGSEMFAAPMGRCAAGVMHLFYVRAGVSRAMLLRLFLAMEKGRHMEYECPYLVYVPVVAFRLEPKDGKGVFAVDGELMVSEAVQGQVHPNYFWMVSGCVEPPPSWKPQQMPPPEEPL
structure (smiles),measurement,setting,value
O=C(O[C@H]1CN[C@H](C#Cc2cc3ncnc(Nc4ccc5c(cnn5Cc5ccccc5)c4)c3s2)C1)N1CCOCC1,inhibition,[1],-0.72%
same,inhibition,[2],0.71%
same,inhibition,[3],-0.03%
same,inhibition,[4],-2.6%
same,inhibition,[5],1.05%
same,inhibition,[6],1.12%
same,inhibition,[7],-2.78%
same,inhibition,[8],-1.3%
same,inhibition,[9],-0.9%
same,inhibition,[10],-7.28%
same,inhibition,[11],2.35%
same,inhibition,[12],1.14%
same,inhibition,[13],-0.05%
same,inhibition,[14],0.17%
same,inhibition,[15],0.04%
same,inhibition,[16],-0.55%
same,inhibition,[17],1.2%
same,inhibition,[18],-1.22%
same,inhibition,[19],1.45%
same,inhibition,[20],-1.71%
